In all, about 39,000 compounds went through this assay and about 3,300 (8.5%) were called active. The sample holds actives, similar compounds and a random draw of the others, so the mix is not that of the screen.
These compounds were tested on HepG2 (assay: cytotoxicity call (relative viability < 0.9)). Details: 10 µM.

| Compound | cytotoxicity call |
| --- | --- |
| COc1cc(CN)cc(OC)c1OC | inactive |
| C[C@@H]1CCCCO[C@@H](CN(C)CC2CC2)[C@H](C)CN([C@H](C)CO)C(=O)c2cc(NC(=O)Nc3cccc4ccccc34)ccc2O1 | inactive |
| CC(C)N1C[C@H](C)[C@@H](CN(C)Cc2ccc(Oc3ccccc3)cc2)Oc2c(NC(=O)C3CCN(C)CC3)cccc2C1=O | active |
| Cl.Cl.N=C(NCCCCCCNC(=N)NC(=N)Nc1ccc(Cl)cc1)NC(=N)Nc1ccc(Cl)cc1 | active |
| CCOc1cc2ncc(C#N)c(Nc3ccc(OCc4ccccn4)c(Cl)c3)c2cc1NC(=O)/C=C/[C@H]1CCCN1C | active |
| CC(C)NC(=O)N(C)C[C@H]1OCc2cn(nn2)CCCC(=O)N([C@@H](C)CO)C[C@H]1C | inactive |
| C[C@H](CO)N1C[C@H](C)[C@H](CN(C)S(=O)(=O)c2cccs2)Oc2ccc(NC(=O)Nc3cccc4ccccc34)cc2CC1=O | inactive |
| CC(C)NC(=O)N[C@@H]1C=C[C@@H](CC(=O)O)O[C@H]1CO | inactive |
| C[C@@H]1CN([C@H](C)CO)C(=O)c2c(c3ccccc3n2C)-c2ccccc2CO[C@@H]1CN(C)Cc1ccccc1 | active |
| COc1cccc(S(=O)(=O)N(C)C[C@@H]2Oc3cc(C4=CCCC4)ccc3S(=O)(=O)N([C@@H](C)CO)C[C@H]2C)c1 | inactive |
| COc1ccc(NC(=O)O[C@H]2[C@@H]3OC(=O)[C@H](Cc4cccc(Br)c4)C/C=C/C[C@@H](Cc4cccc(Br)c4)C(=O)O[C@H]3[C@@H](OC)O[C@@H]2CO)cc1 | inactive |
| C[C@@H]1CCCCO[C@H](CN(C)C(=O)Nc2cccc3ccccc23)[C@H](C)CN([C@@H](C)CO)C(=O)c2cc(NS(=O)(=O)c3ccc(F)cc3)ccc2O1 | active |
| C[C@@H]1CCCCO[C@H](CN(C)C(=O)Nc2ccc(C(F)(F)F)cc2)[C@H](C)CN([C@@H](C)CO)C(=O)c2cc(NS(=O)(=O)c3ccc(Cl)cc3)ccc2O1 | inactive |
| C[C@H](CO)N1C[C@H](C)[C@@H](CN(C)S(=O)(=O)c2ccc(F)cc2)Oc2ccc(NC(=O)CCCN(C)C)cc2CC1=O | inactive |
| C[C@H]1CN([C@@H](C)CO)C(=O)c2cc(NC(=O)Cc3ccccc3)ccc2O[C@@H]1CN(C)Cc1ccc(-c2ccccc2)cc1 | active |
| CC(C)(C)c1ccc(-c2nc3ccccc3s2)cc1 | inactive |
| CCCN(C)C[C@@H]1OCCCC[C@@H](C)Oc2ccc(NC(=O)Nc3ccc(F)cc3)cc2C(=O)N([C@H](C)CO)C[C@H]1C | inactive |
| COc1ccc(S(=O)(=O)N(C)C[C@@H]2OCCCC[C@@H](C)Oc3ccc(NS(C)(=O)=O)cc3C(=O)N([C@H](C)CO)C[C@H]2C)cc1 | inactive |
| C[C@H]1CN([C@@H](C)CO)C(=O)c2cc(NC(=O)Nc3ccc(F)cc3)ccc2O[C@H]1CN(C)Cc1ccc(-c2ccccc2)cc1 | inactive |
| Cc1ccc(S(=O)(=O)Nc2ccc3c(c2)CC(=O)N([C@@H](C)CO)C[C@@H](C)[C@@H](CN(C)Cc2ccc(Oc4ccccc4)cc2)O3)cc1 | inactive |
| COc1ccc(CN(C)C[C@@H]2OCCCC[C@H](C)Oc3ccc(NC(=O)Nc4ccc5c(c4)OCO5)cc3C(=O)N([C@@H](C)CO)C[C@@H]2C)cc1 | inactive |

| Compound | cytotoxicity call |
| --- | --- |
| Cc1noc(C)c1NC(=O)Nc1ccc2c(c1)C(=O)N([C@@H](C)CO)C[C@H](C)[C@@H](CN(C)C(=O)C1CCCCC1)OCCCC[C@@H](C)O2 | inactive |
| COc1ccc(C(=O)c2ccccc2)c(O)c1 | inactive |
| C[C@@H]1CN([C@@H](C)CO)C(=O)Cc2cc(NC(=O)Nc3cccc4ccccc34)ccc2O[C@H]1CN(C)Cc1ccc2c(c1)OCO2 | active |
| C[C@H](CO)N1C[C@H](C)[C@@H](CN(C)C(=O)Nc2cccc(C(F)(F)F)c2)OCc2ccccc2-c2c(n(C)c3ccccc23)C1=O | inactive |
| C[C@@H]1CCCCO[C@@H](CN(C)S(=O)(=O)c2cccs2)[C@H](C)CN([C@H](C)CO)C(=O)c2cc(NC(=O)NC3CCCCC3)ccc2O1 | active |
| CO[C@@H](CN(C)S(=O)(=O)c1cccc(Cl)c1)[C@H](C)CN([C@@H](C)CO)S(=O)(=O)c1ccc(Cl)cc1 | inactive |
| C[C@@H]1CN([C@@H](C)CO)C(=O)c2cccc(NC(=O)c3ccncc3)c2O[C@H]1CN(C)S(=O)(=O)c1cn(C)cn1 | active |
| C[C@@H]1CN([C@H](C)CO)C(=O)CCCn2cc(nn2)CO[C@H]1CN(C)S(=O)(=O)c1ccc(Oc2ccccc2)cc1 | inactive |
| C[C@H]1CCCCO[C@H](CN(C)S(=O)(=O)c2cn(C)cn2)[C@@H](C)CN([C@@H](C)CO)C(=O)c2cc(NS(=O)(=O)c3cccs3)ccc2O1 | inactive |
| CC(C)NC(=O)Nc1ccc2c(c1)C(=O)N([C@H](C)CO)C[C@H](C)[C@H](CN(C)C(=O)C1CCCCC1)OCCCC[C@@H](C)O2 | inactive |
| O=C(N[C@@H](c1ccccc1)c1ccc2ccccc2n1)C1CCN(CCOc2ccc(Cl)cc2)CC1 | inactive |
| Cc1cc(=O)n(CNC(=O)c2ccco2)cn1 | inactive |
| C[C@H]1CN([C@@H](C)CO)C(=O)c2ccccc2-c2ccccc2CO[C@@H]1CN(C)C(=O)Nc1ccc(-c2ccccc2)cc1 | inactive |
| CCCN(C)C[C@H]1Oc2cc(C#Cc3cccc(OC)c3)ccc2S(=O)(=O)N([C@@H](C)CO)C[C@H]1C | inactive |
| C[C@H](CO)N1C[C@H](C)[C@@H](CN(C)C(=O)Cc2cccnc2)Oc2cc(-c3cncnc3)ccc2S1(=O)=O | inactive |
| C[C@@H]1CN([C@@H](C)CO)C(=O)c2cc(NC(=O)Nc3ccccc3)ccc2O[C@@H](C)CCCCO[C@@H]1CN(C)C(=O)Nc1cccc2ccccc12 | inactive |
| NNC(=O)c1ccccc1O | inactive |
| C[C@@H]1CN([C@@H](C)CO)C(=O)c2cc(NC(=O)Nc3cccc4ccccc34)ccc2O[C@H]1CN(C)Cc1ccc2c(c1)OCO2 | inactive |
| C[C@@H]1CCCCO[C@@H](CN(C)C(=O)Nc2ccc(F)cc2)[C@H](C)CN([C@@H](C)CO)C(=O)c2cc(NC(=O)Nc3ccccc3)ccc2O1 | inactive |
| C[C@@H]1CCCCO[C@H](CN(C)S(C)(=O)=O)[C@H](C)CN([C@@H](C)CO)C(=O)c2cc(NC(=O)CCCN(C)C)ccc2O1 | inactive |
| O=C(C[C@@H]1CC[C@H]2[C@@H](COC[C@H](O)CN2C(=O)Nc2ccc(F)cc2)O1)NCCCN1CCOCC1 | inactive |

| Compound | cytotoxicity call |
| --- | --- |
| C[C@@H]1CN([C@@H](C)CO)C(=O)c2cccc(NC(=O)c3ccc(-c4nccs4)cc3)c2O[C@@H]1CN(C)Cc1ccc(C(=O)Nc2ccccc2N)cc1 | active |
| C[C@@H]1CCCCO[C@H](CN(C)Cc2ccccc2)[C@@H](C)CN([C@H](C)CO)C(=O)c2cc(NC(=O)c3ccncc3)ccc2O1 | inactive |
| CC1(C)OC2CC3C4CC(F)C5=CC(=O)C=CC5(C)C4(F)C(O)CC3(C)C2(C(=O)CO)O1 (stereo unspecified) | inactive |
| C[C@H](CO)N1C[C@H](C)[C@@H](CN(C)C(=O)C2CCCCC2)Oc2cc(C#Cc3ccncc3)ccc2S1(=O)=O | active |
| FC(F)(F)c1nc2ccccc2[nH]1 | inactive |
| CN(C)c1nc(SCC(N)=O)nc(N(C)C)n1 | inactive |
| Cc1ccc(S(=O)(=O)N(C)C[C@H]2Oc3ccc(NC(=O)Nc4ccc(C(F)(F)F)cc4)cc3CC(=O)N([C@H](C)CO)C[C@@H]2C)cc1 | inactive |
| COc1ccc(CCNC(=O)[C@@]2(Sc3ccc(C)cc3)CC(=O)N(Cc3ccccc3C(F)(F)F)[C@@H]2c2ccc(CO)cc2)cc1 | inactive |
| C[C@H](CO)N1C[C@H](C)[C@@H](CN(C)C(=O)Cc2ccncc2)Oc2cc(-c3cncnc3)ccc2S1(=O)=O | inactive |
| C[C@@H]1CCCCO[C@@H](CN(C)Cc2ccccc2)[C@@H](C)CN([C@H](C)CO)C(=O)c2cc(NC(=O)NC3CCCCC3)ccc2O1 | inactive |
| C[C@@H]1CCCCO[C@@H](CN(C)CC2CC2)[C@@H](C)CN([C@H](C)CO)C(=O)c2cc(NC(=O)Nc3ccc4c(c3)OCO4)ccc2O1 | inactive |
| CC(=O)C=C(O)CCC(=O)O | inactive |
| COc1ccc(S(=O)(=O)Nc2ccc3c(c2)C(=O)N([C@@H](C)CO)C[C@@H](C)[C@@H](CN(C)C(=O)Nc2cccc4ccccc24)OCCCC[C@@H](C)O3)cc1 | inactive |
| COc1ccc(S(=O)(=O)Nc2ccc3c(c2)C(=O)N([C@@H](C)CO)C[C@H](C)[C@@H](CN(C)C(=O)Nc2cccc4ccccc24)OCCCC[C@H](C)O3)cc1 | inactive |
| C=CC[C@@H](CC(=O)N[C@H](CO)Cc1ccccc1)C(=O)NCCOC(=O)[C@@H](CC=C)CC(=O)OC(C)(C)C | inactive |
| C[C@H](CO)N1C[C@H](C)[C@H](CN(C)Cc2ccc(-c3ccccc3)cc2)Oc2ccc(NC(=O)Nc3ccc4c(c3)OCO4)cc2CC1=O | active |
| COc1cc(OC)nc([C@@H](NC(=O)C2CCN(Cc3ccc(Oc4ccccc4)cc3)CC2)c2ccccc2C)n1 | active |
| C[C@@H]1CCCCO[C@@H](CN(C)C(=O)c2ccncc2)[C@H](C)CN([C@H](C)CO)C(=O)c2cc(NS(C)(=O)=O)ccc2O1 | inactive |
| COc1ccc(-c2csc(C(C#N)=C3CCCCC3)n2)cc1 | inactive |
| C[C@@H]1CN([C@H](C)CO)C(=O)Cc2cc(NC(=O)c3ccncc3)ccc2O[C@H]1CN(C)Cc1ccc(Oc2ccccc2)cc1 | inactive |
| C[C@@H]1CCCCO[C@H](CN(C)Cc2ccc(Cl)c(Cl)c2)[C@H](C)CN([C@@H](C)CO)C(=O)c2cc(NC(=O)Nc3ccc4c(c3)OCO4)ccc2O1 | active |

| Compound | cytotoxicity call |
| --- | --- |
| C[C@H](CO)N1C[C@H](C)[C@H](CN(C)S(=O)(=O)c2ccc(Cl)cc2)OCCCC[C@H](C)Oc2ccc(NC(=O)Cc3ccccc3)cc2C1=O | inactive |
| C[C@H](CO)N1C[C@H](C)[C@H](CN(C)Cc2ccc(-c3ccccc3)cc2)Oc2ccc(NC(=O)Nc3ccc(C(F)(F)F)cc3)cc2CC1=O | active |
| CC(=O)Nc1cc(C(C)C)c(C(C)C)cc1C(C)C | inactive |
| CC(C)NC(=O)N(C)C[C@H]1OCCCC[C@H](C)Oc2ccc(NC(=O)Nc3ccc(C(F)(F)F)cc3)cc2C(=O)N([C@H](C)CO)C[C@@H]1C | inactive |
| C[C@@H]1CN([C@@H](C)CO)C(=O)c2cc(NC(=O)Nc3ccc(C(F)(F)F)cc3)ccc2O[C@H]1CN(C)S(=O)(=O)c1ccc(F)cc1 | inactive |
| C[C@H]1CN([C@@H](C)CO)S(=O)(=O)c2ccc(Br)cc2O[C@@H]1CN(C)C(=O)Cc1ccccc1 | inactive |
| CCc1nc2ccc(C(=O)Nc3cccc(OCC(=O)N(C)C)c3)cn2c1N(C)Cc1cc2ccccc2s1 | inactive |
| C[C@H](CO)N1C[C@H](C)[C@H](CN(C)Cc2ccc(Oc3ccccc3)cc2)Oc2cc(Br)ccc2S1(=O)=O | inactive |
| C[C@@H]1CN([C@@H](C)CO)C(=O)c2c(c3ccccc3n2C)-c2ccccc2CO[C@H]1CN(C)C(=O)Nc1ccccc1 | inactive |
| C[C@@H]1CN([C@@H](C)CO)C(=O)c2cc(NC(=O)Nc3cccc4ccccc34)ccc2O[C@H]1CN(C)C(=O)Nc1ccc(F)cc1 | inactive |
| C[C@H](CO)N1C[C@H](C)[C@@H](CN(C)C(=O)Nc2ccc(F)cc2)OCc2ccccc2-c2c(n(C)c3ccccc23)C1=O | inactive |
| Clc1ccc(CSc2nc3ccccc3s2)cc1 | inactive |
| COc1ccc(NC(=O)Nc2ccc3c(c2)C(=O)N([C@H](C)CO)C[C@H](C)[C@@H](CN(C)Cc2ccncc2)OCCCC[C@H](C)O3)cc1 | inactive |
| CC(C)NC(=O)N(C)C[C@@H]1OCCCC[C@H](C)Oc2ccc(NS(C)(=O)=O)cc2C(=O)N([C@@H](C)CO)C[C@@H]1C | inactive |
| CO[C@@H]1CN(C)C(=O)c2cc(NC(=O)NC3CCCCC3)ccc2OC[C@@H](C)N(CCc2ccccc2)C[C@@H]1C | inactive |
| C[C@H](CO)N1C[C@H](C)[C@@H](CN(C)Cc2ccc(Oc3ccccc3)cc2)Oc2c(NC(=O)Nc3ccccc3)cccc2C1=O | inactive |
| O=C(C[C@@H]1C[C@H]2c3cc(NS(=O)(=O)c4ccc(F)cc4)ccc3O[C@H]2[C@H](CO)O1)NCc1ccccc1F | inactive |
| NC(=O)NCCC[C@H](N)C(=O)O | inactive |

Reference: the antibiotic and cytotoxicity screens of Wong et al. (2023)
